# In PubChem BioAssay AID1347076 (National Center for Advancing Translational Sciences (NCATS), 2019):
# Out of some 400,000 compounds screened, about 13,000 (3.2%) were called active. About 18% were inconclusive and are not listed. Calls come from the whole dose curve; as a rule, active = well fitted cell-killing curve with a large enough effect; inconclusive = small, poorly fitted or top-dose-only effect, or effect the other way; inactive = flat fitted curve, though single readings scatter. Only a selection was taken, and actives are over-represented in it overall.
# Assay: qHTS assay for MDR1-selective chemotherapeutics: Primary screen using the drug-selected MDR subline cells KB-V1; note: nearly all actives have a fitted effect of over 60% in size
# Details: KB-V1 MDR cells viability, CellTiter-Glo, 72 h; series mostly up to 46.1 µM; activity change, negative = cytotoxicity: at the top concentration
# Procedure, shortened: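 Potencies derive from concentration-effect curves fitted to normalized luminescence (CellTiter-Glo) of KB-V1 cells treated for 72 h at 37 degrees C in phenol-red-free DMEM containing 10% FBS.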
# % is set by controls: 0 for no effect and ±100 for the full control effect; potency is the fitted concentration of half-maximal effect.
Structure (SMILES),"activity change, negative = cytotoxicity",Potency
CN1c2ccc(C=O)c3c(C=O)ccc(c23)N(C)C1(C)C,–,18.4 µM (active)
COc1ccc(Cl)cc1NC(=O)CCS(=O)(=O)c1ccc(Br)cc1,-12.7% (inactive),–
CCC(Oc1ccccc1)C(=O)OCC(=O)Nc1c(C)nn(-c2ccccc2)c1C (centres undefined),19.3% (inactive),–
COc1ccc(-c2nnc(SCC(=O)Nc3ccc(C(C)C)cc3)nc2-c2ccc(OC)c(OC)c2)cc1OC,10.8% (inactive),–
CC(NCC(=O)Nc1ccccc1C(=O)NC1CC1)c1ccccc1Cl (centres undefined),–,18.4 µM (active)
COC(=O)Nc1nc2ccc(Sc3ccccc3)cc2[nH]1,–,1.16 µM (active)
Cc1cccc(N2CCN(c3ccc(C(=O)O)cc3NC(=O)c3ccccc3F)CC2C)c1 (centres undefined),7.99% (inactive),–
O=C(NCc1ccccc1)C1c2ccccc2OCC(=O)N1C1CC1 (centres undefined),10.6% (inactive),–
Cc1ccc(-c2noc(CSc3nnc(-c4ccc(Cl)cc4)n3C)n2)cc1,0% (inactive),–
Cn1cnc(S(=O)(=O)N2C[C@@H](O)COC[C@@H]3O[C@H](CC(=O)NC4CCC4)CC[C@H]32)c1,0.239% (inactive),–
COc1ccccc1N1CCN(C(=O)c2cc(=O)c3cc(C)ccc3o2)CC1,-19.3% (inactive),–
COc1ccccc1N1CCN(C(=O)c2cn(-c3ccccc3)nc2-c2cccnc2)CC1,-21.6% (inactive),–
CC(=O)Nc1ccc(C=CC(=O)c2ccc([N+](=O)[O-])cc2)cc1,-4.54% (inactive),–
COc1ccc(S(=O)(=O)N[C@@H]2C=C[C@@H](CC(=O)N3CCc4ccccc4C3)O[C@@H]2CO)cc1,-1.54% (inactive),–
COC(=O)c1c(C)oc2ccc(N(C(=O)Oc3ccccc3)S(=O)(=O)c3ccccc3)cc12,–,2.91 µM (active)
CCCc1nc2ccccc2c(=O)n1/N=C/c1ccc(O)c(O)c1,-23.5% (inactive),–
COc1ccc(-n2nc3c(c2NC(=O)Cc2cccc(C)c2)CS(=O)C3)cc1 (centres undefined),-2.57% (inactive),–
COc1cccc(CNC(=O)CCC(=O)N2CC3CCCN3c3ccccc32)c1 (centres undefined),21.6% (inactive),–
CCOC(=O)c1c(NC(=O)Cn2nc(C(F)(F)F)cc2C)sc2c1CCC2,–,20.6 µM (active)
O=C(Nc1ccc(Cl)c(C(F)(F)F)c1)C1Cc2c(-c3ccccc3Oc3ccccc3)ccnc2O1 (centres undefined),3.66% (inactive),–
O=C(NCCc1csc(-c2ccccc2)n1)c1ccccc1F,–,20.6 µM (active)
O=S(=O)(Cc1ccc(Cl)cc1Cl)c1ccc(Cl)cc1,–,1.46 µM (active)
CCOc1ccc(-c2cc3nc(C4CCN(C(=O)OC(C)(C)C)CC4)c(C(=O)Nc4cccc(CC)c4)cn3n2)cc1,11.3% (inactive),–
C[C@H]1CN([C@@H](C)CO)S(=O)(=O)c2ccc(-c3cccc(F)c3)cc2O[C@@H]1CN(C)C,-17.3% (inactive),–
COc1ccc(C(=O)NC2CC2)cc1OC1CCN(Cc2cnn(C)c2)CC1,2.24% (inactive),–

Structure (SMILES),"activity change, negative = cytotoxicity",Potency
CCOc1ccc(S(=O)(=O)N2CCN(C(=S)NCC3CCCO3)CC2)cc1 (centres undefined),-3.32% (inactive),–
CCCCCNC(=O)C(c1ccc(OC)cc1)n1c(=O)c(-c2ccccc2)nc2ccccc21 (centres undefined),-20.4% (inactive),–
CC(=O)c1ccc(NC(=O)CSc2nc(-c3ccccc3F)nc3c2c(=O)n(C)c(=O)n3C)cc1,27.3% (inactive),–
COc1ccccc1CNC(=O)NCc1noc2ccc(C)cc12,0% (inactive),–
Cc1cccc(-c2cnc(C(O)c3ccc4ccccc4c3)[nH]2)c1 (centres undefined),-2.55% (inactive),–
COc1ccc(CCNC(=O)C(=O)NCC2CCCN2S(=O)(=O)c2cccs2)cc1OC (centres undefined),-25.2% (inactive),–
CN=c1scc(-c2cc(OC)ccc2OC)n1/N=C/c1c(C)[nH]c2ccccc12,-15.5% (inactive),–
O=C(Nc1cccc(S(=O)(=O)NC2=NCCC2)c1)c1ccc(F)cc1F,-4.99% (inactive),–
O=S(=O)(ON(c1ccccc1)S(=O)(=O)c1ccccc1)c1ccccc1,–,23.1 µM (active)
CCc1ccc2ncc(C(=O)c3ccccc3)c(N3CCOCC3)c2c1,-2.87% (inactive),–
Cn1ncc(Br)c1C(=O)NCc1cccs1,-7.92% (inactive),–
C=Cc1ccc(Cn2c(C(=O)O)c(CNC3CCCC3)c3ccc(C)cc32)cc1,0% (inactive),–
CC(C)c1ccc(NC(=O)Cn2c3ncccc3c(=O)n2-c2ccccc2)cc1,-4.24% (inactive),–
Cc1cccc(S(=O)(=O)N(C)C[C@@H]2OCc3cnnn3CCCC(=O)N([C@H](C)CO)C[C@@H]2C)c1,1.87% (inactive),–
O=C(Nc1cccc(Cl)c1)c1csnn1,12% (inactive),–
C=C1C(=O)[C@]23C[C@H]1CCC2[C@@]1(C)C(C[C@@H]3O)[C@](C)(C(=O)O)CC[C@@H]1O (some centres undefined),-2.82% (inactive),–
CCC1=NN(C(=O)Cc2ccc([N+](=O)[O-])cc2)C(O)(c2ccc(Br)cc2)C1 (centres undefined),–,13 µM (active)
CCOC(=O)c1c(-c2ccc(OC)cc2)oc2ccc(OCc3ccc(C(=O)OC)cc3)cc12,–,inactive
COc1ccc(C(=O)OC(C)C(=O)NC2CCCC2)cc1S(=O)(=O)N1CCOCC1 (centres undefined),4.6% (inactive),–
C[C@H]1CN([C@@H](C)CO)C(=O)CCCn2cc(nn2)CO[C@@H]1CN(C)C(=O)Nc1ccccc1,12.8% (inactive),–
CN1CCN(c2oc(-c3ccc(COc4ccc(Cl)cc4)o3)nc2C#N)CC1,8.39% (inactive),–
CCOc1ccc(Br)cc1S(=O)(=O)Nc1cccc(S(=O)(=O)N(CC)CC)c1,-5.63% (inactive),–
CN1CCN(c2ccc([N+](=O)[O-])c(Sc3nc4ccccc4[nH]3)c2)CC1,–,14.6 µM (active)
COC(=O)c1ccc2nc(-c3ccc(C)cc3)c(Cc3ccc(OC)cc3C)n2c1,-24.1% (inactive),–
COc1ccc(NC(=O)CSc2nnnn2-c2cccc(OC)c2)cc1,10.7% (inactive),–

Structure (SMILES),"activity change, negative = cytotoxicity",Potency
O=C(NC1CCCC1)C(c1ccccn1)N(C(=O)c1csnn1)C1CCCC1 (centres undefined),–,20.6 µM (active)
Cc1ccc(NC(=O)c2ccco2)cc1,-11.2% (inactive),–
CNC(=O)c1ccsc1NC(=O)c1ccc(S(=O)(=O)N2CCc3ccccc32)cc1,7.33% (inactive),–
O=C(c1ccc2c(c1)OCCO2)C1CCN(S(=O)(=O)c2cccc(F)c2)CC1,–,20.6 µM (active)
O=C(O)C(c1ccccc1)N1C(=O)/C(=C\c2ccc(-c3cccc(Cl)c3)o2)SC1=S (centres undefined),3.2% (inactive),–
CC(C)Oc1ccc(CCc2n[nH]c(=S)n2Cc2ccccc2)cc1,–,16.4 µM (active)
CC(C)(C)C1CCC(=O)N2CCC[C@]2(c2ccccc2)C1 (some centres undefined),46.7% (inactive),–
COc1ccc(CCC(=O)Nc2ccc(Cl)c(S(=O)(=O)N3CCOCC3)c2)cc1OC,–,16.4 µM (active)
CCOC(=O)c1ccccc1NC(=O)c1nn(-c2ccc(OC)c(Cl)c2)c(=O)c2c1c1ccccc1n2C,-2.72% (inactive),–
Cc1nc2ccccc2c(=O)n1NC(=O)c1ccccc1,19.9% (inactive),–
CCN(CC)CCN(C(=O)c1ccc(S(=O)(=O)N2CCOCC2)cc1)c1nc2cc3c(cc2s1)OCCO3,-7.69% (inactive),–
Cc1ccc(C(=O)NNC(=O)C(C)Oc2ccc3ccccc3c2)o1 (centres undefined),-25.8% (inactive),–
CC1(C(=O)Nc2cccnc2)Cc2c(-c3ccccc3)ccnc2O1 (centres undefined),0.0523% (inactive),–
CSc1ncnc2c1ncn2CC(=O)C1CCC2C3CCC4=CC(=O)CCC4(C)C3CCC12C (centres undefined),–,23.1 µM (active)
CCCCCCCNc1ccc(/C=C/c2ccnc3ccccc23)cc1,-14.4% (inactive),–
Cc1cccc2cc(CN(C(=O)c3cccs3)c3ccccc3)c(=O)[nH]c12,–,23.1 µM (active)
CCCCCCOc1ccc(OC(=O)c2cccnc2)cc1,1.98% (inactive),–
CCn1c(SCC(=O)Nc2ccccc2F)nc2c(c1=O)SC(C)C2 (centres undefined),-3.18% (inactive),–
Cc1nc(Nc2ccc(S(=O)(=O)N3CCCC3)cc2)c2nnn(Cc3ccccc3)c2n1,-20.1% (inactive),–
CSc1ncnc2c1ncn2CCCNCc1cccs1,-11.8% (inactive),–
O=C(NNS(=O)(=O)c1ccc(Cl)cc1)C1CCN(Cc2ccccc2)CC1,-3.31% (inactive),–
CCOc1ccc(CN(Cc2ccco2)S(=O)(=O)c2ccc(-n3cnnn3)c(OC)c2)cc1,0% (inactive),–
CCc1ccc(NC(=O)c2nn(-c3ccc(C)cc3)c(=O)n(C)c2=O)cc1,12.9% (inactive),–
COCOc1cccc(CN2CCC(C)(Oc3ccc(SC)cc3)C2)c1 (centres undefined),-12.9% (inactive),–
COc1cccc(C(=O)Nc2nc3ccc(S(C)(=O)=O)cc3s2)c1,-24.1% (inactive),–

Structure (SMILES),"activity change, negative = cytotoxicity",Potency
O=C(NCc1ccc(F)cc1F)[C@@H]1CCCN1C(=O)[C@@H]1CCCN1C(=O)c1cccc(Cl)c1,-5.66% (inactive),–
C=Cc1ccc(C(=O)N2CCCC(CCC(=O)N3CCN(c4ccccn4)CC3)C2)cc1 (centres undefined),2.91% (inactive),–
Cc1c(Cl)cnc(NC(=O)COC(=O)c2ccc(S(=O)(=O)NCc3ccco3)cc2)c1Cl,-7.05% (inactive),–
O=C(NCc1ccc(F)cc1)c1ccc2nc(N3CCCCC3)sc2c1,-6.93% (inactive),–
O=C(NCc1ccc(Cl)cc1)NCc1ccc(Cl)cc1,9.02% (inactive),–
Cc1ccc(C)c(N2CCN(C(=O)CCCCCn3c(=S)[nH]c4ccc(N5CCOCC5)cc4c3=O)CC2)c1,-24.5% (inactive),–
CCOC(=O)CSc1nnc(CNc2ccc(F)cc2)o1,8.46% (inactive),–
C[C@@H]1NC(=O)[C@@]2(C)[C@@H](c3ccccc3)[C@H]3COc4ccccc4[C@@H]3N2C1=O,0% (inactive),–
Cc1cc(S(=O)(=O)NC2CCCC2)ccc1-n1cnnn1,0.365% (inactive),–
CN(C)CCN1CCN(c2cc(-c3cccc(Cl)c3)nc3ccnn23)CC1,7.25% (inactive),–
CCCN(CCC)CCNC(=O)c1cc2c(C)nc3ccccc3c2o1,–,14.1 µM (active)
COc1ccc(C(C)(NC(C)=O)c2nc(-c3ccc(S(C)(=O)=O)cc3)cs2)cc1 (centres undefined),1.16% (inactive),–
COC(=O)[C@]12CCCCC=C1N(Cc1ccco1)C(=O)[C@H](CC(=O)NCCCCc1ccccc1)C2,16.2% (inactive),–
COC(=O)c1ccc2nc(-c3ccccc3)c(Cc3ccc(OC)cc3C)n2c1,–,23.1 µM (active)
O=C(COc1ccccc1C(=O)Nc1ccccc1)Nc1cccc(F)c1,18.7% (inactive),–
Cc1ccccc1CN1CCN(C(=O)c2cccc(F)c2)CC1,-5.87% (inactive),–
Cc1cc(=O)oc2cc(OCC(=O)Nc3nnc(C4CC4)s3)ccc12,10.4% (inactive),–
CCN(CC)c1ccc(NC(=O)CN2CCN(CC(=O)Nc3ccc(Cl)cc3)CC2)cc1,-7.77% (inactive),–
COc1ccc(N2C(=O)CS(=O)(=O)C23C(=O)N(Cc2ccc(C)cc2)c2ccccc23)cc1Cl (centres undefined),3.01% (inactive),–
CC1=C(C(=O)N2CCOCC2)CC(CC(=O)NCC2CCCCC2)C(=O)N1Cc1ccc(F)cc1 (centres undefined),7.51% (inactive),–
CC(C)OC(=O)CC(=O)CC(O)c1cccc([N+](=O)[O-])c1 (centres undefined),1.32% (inactive),–
CC(NC(=S)NNS(=O)(=O)c1ccc(C(C)(C)C)cc1)c1ccccc1 (centres undefined),-6.37% (inactive),–
Cc1nnc(SCC(=O)NCc2ccccc2Cl)c2nn(-c3ccccc3)c(C)c12,-5.48% (inactive),–
CC(C)NC(=O)N1Cc2cc(C(=O)NCC(F)(F)F)nc(-c3cccc(-c4cc5ccccc5o4)c3)c2[C@@H]1CCO,-2.81% (inactive),–
